Source: article PMC5540273 (PLoS ONE, 2017)

Each compound was assayed on CDK7. Details: concentration: 1 μM, replicates: in singlicate; n = 1.
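Further: KINOMEscan kinase panel screen.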

| Compound | %Inh [%] |
| --- | --- |
| COc1cccc(C(=O)Nc2cccc(Oc3ccc4nc(NC(=O)C5CC5)cn4n3)c2)c1 | 0 |
| Cl.Cl.NCC(NC(=O)c1cc(-c2ccccc2)c(-c2ccnc3[nH]ccc23)s1)c1ccccc1 (centres unmarked) [GSK1321561] | 0 |
| CC(=O)Nc1nc2cnc(Nc3cc(NC(=O)c4cccc(C5(C#N)CC5)c4Cl)ccc3C)nc2s1 | 0 |
| COc1cccc(NC(=O)NC2CCN(c3ccnc(Nc4cc(OC)c(OC)c(OC)c4)n3)C2)c1 (centres unmarked) [GSK1379763] | 0 |
| COc1cc2c(cc1OCCN1CCNCC1)ncc1c3ccc(C#N)cc3[nH]c21 | 99.7 |
| CSc1cccc2c(-c3ccncn3)c(-c3ccc(F)cc3)nn12 [GW514786] | 2 |
| Cn1cc(-c2ccc3c(c2)CCN3C(=O)Cc2cccc(Cl)c2)c2c(N)ncnc21 [GSK2606590] | 0 |
| CCS(=O)(=O)c1ccc(OC)c(Nc2nccc(-c3c(-c4cccc(NC(=O)c5c(F)cccc5F)c4)nn4ncccc34)n2)c1 [GSK326180] | 0 |
| CCn1c(-c2nonc2N)nc2c(C#CC(C)(C)O)ncc(OCCCCN)c21.O=C(O)C(F)(F)F.O=C(O)C(F)(F)F [GSK507274] | 0 |
| O=C(Nc1cccc(-c2nn3ccccc3c2-c2ccnc(Nc3cccc(C(F)(F)F)c3)n2)c1)c1c(F)cccc1F [GSK292658] | 6 |
| CN(c1ccc(NC(=O)Nc2cc(C(F)(F)F)ccc2F)cc1)c1ccnc(Nc2ccc(S(N)(=O)=O)cc2)n1 [GW809893] | 95.3 |
| COc1cc(Nc2ncc3c(C)nc(-c4cc5ccccc5[nH]4)n3n2)cc(OC)c1OC [GW869516] | 0 |
| Cc1ccc(C)c(NC(=O)NC2CCN(c3ccnc(Nc4ccc(F)cc4)n3)C2)c1 (centres unmarked) [GSK1379720] | 0 |
| c1ccc(Oc2ccc(Nc3ccnc4cc(-c5ccc(CNCCN6CCOCC6)o5)ccc34)cc2)nc1 [GW567145] | 8 |
| COc1cc(Nc2nccc(-c3c(-c4cccc(NC(=O)c5c(F)cccc5F)c4)nn4ncccc34)n2)cc(OC)c1OC [GSK327238] | 0 |
| COc1cc(Nc2nccc(N3CCC(NC(=O)Nc4cccc(C(C)=O)c4)C3)n2)cc(OC)c1OC (centres unmarked) [GSK1379753] | 0 |

| Compound | %Inh [%] |
| --- | --- |
| Cl.Cl.NCC(NCc1ccc(-c2ccnc3[nH]ccc23)s1)c1ccccc1 (centres unmarked) [GSK1321565] | 65 |
| Oc1cc(Nc2ccnc3cc(I)ccc23)ccc1F [GW552771] | 0 |
| Cc1ccc(C(=O)Nc2ccc(Nc3ccnc4cc(-c5nccs5)ccc34)cc2O)cc1.Cl [GW494702] | 9 |
| C[C@@H]1CC[C@@H](C(=O)Nc2ccccc2)CN1c1cc(-c2ccc3c(N)n[nH]c3c2)nc(N)n1 [GSK2286062] | 0 |
| Nc1ncc(-c2cccnc2)c2scc(-c3ccc4c(c3)CCN4C(=O)Cc3ccccc3)c12 [GSK683281] | 0 |
| Cl.c1ccc(-c2ccc3c(Nc4ccc5[nH]ccc5c4)ccnc3c2)nc1 [GW440138] | 0 |
| CCn1c(-c2nonc2N)nc2c(C#CC(C)(C)O)nc(OC[C@H](N)c3ccccc3)cc21 [GSK943949] | 5 |
| Cn1cc(-c2ccc3c(c2)CCN3C(=O)Cc2cccc(F)c2)c2c(N)ncnc21 [GSK2603358] | 0 |
| O=C(Nc1cccc(-c2nn3ncccc3c2-c2ccnc(Nc3ccccc3)n2)c1)c1c(F)cccc1F [GSK198271] | 0 |
| COc1cc(Nc2nccc(-c3c(-c4cccc(NC(=O)c5c(F)cccc5F)c4)nn4ccccc34)n2)cc(OC)c1OC [GSK323521] | 0 |
| FC(F)(F)c1ccc(/C=C/c2cncnc2Nc2ccc3[nH]c(Cc4ccccc4)nc3c2)cc1 [GW709199] | 0 |
| CC(C)(C)c1ccc2nccc(Nc3cccc(O)c3)c2c1 [GW856795] | 1 |
| CCc1ccc(-c2ccc3c(c2)-c2c(cnn2C)S(=O)(=O)N3C)cc1 | 6 |
| COc1cccc(C2=C(Nc3ccc(Cl)c(C(=O)O)c3)C(=O)NC2=O)c1 [SB-390769] | 0 |
| NCCCC(NC(=O)c1cc(Br)c(-c2ccnc3[nH]ccc23)s1)c1ccccc1.O=C(O)C(F)(F)F.O=C(O)C(F)(F)F (centres unmarked) [GSK1287544] | 4 |
| COC(=O)Nc1nc2ccc(Oc3ccc(NC(=O)Nc4cc(C(F)(F)F)ccc4F)cc3)cc2n1C.Cl [GW692089] | 69 |
